Rows were chosen to be rich in hits. Some 3.4% of all compounds tested hit in one or more screens of this group.
Sm TGR block: blocks Schistosoma mansoni thioredoxin glutathione reductase; purified TGR, DTNB reduction, TNB absorbance 405 nm; Q962Y6; Potency, µM (highest dose often 114 µM), for the others: at the highest dose activity change, negative = inhibition, actives largely listed as inhibitors; 360,000 tested, 3% active; also: nearly all actives have a fitted effect of over 60% in size
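First, TGR (20 nM dispensed) and NADPH were mixed with compound. Second, a 15 min room-temperature incubation followed. Third, further NADPH and then DTNB were added to start the reaction. Finally, TNB absorbance was monitored kinetically.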
FBPA Giardia inh: Giardia lamblia aldolase inhibition. purified Giardia FBPA. 290,000 tested, 0.71% active. AID 2451. A8B2U2. Potency, µM (highest dose often 59.6 µM), for inactives: top-dose activity, negative = inhibition, actives largely listed as inhibitors; also: nearly all actives have a fitted effect of over 55% in size
Target sequence (A8B2U2 whole entry, looked up): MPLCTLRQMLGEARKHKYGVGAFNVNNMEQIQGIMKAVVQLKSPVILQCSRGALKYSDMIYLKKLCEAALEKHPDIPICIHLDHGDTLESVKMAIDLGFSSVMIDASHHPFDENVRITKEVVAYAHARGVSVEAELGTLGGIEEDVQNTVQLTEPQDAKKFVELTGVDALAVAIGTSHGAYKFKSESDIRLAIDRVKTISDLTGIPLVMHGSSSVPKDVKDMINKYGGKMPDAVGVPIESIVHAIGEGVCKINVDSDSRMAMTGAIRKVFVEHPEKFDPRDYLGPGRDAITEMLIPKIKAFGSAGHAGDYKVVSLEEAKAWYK
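Giardia FBPA (40 nM reagent) was preincubated 10 min at RT with compound (up to 57.5 uM final), then substrate plus GAPDH/TPI/NAD/arsenate coupling system with diaphorase/resazurin was added; resorufin fluorescence (525/598 nm) was read after 20 min.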
AmpC inh no detg: blocks E. coli AmpC beta-lactamase in detergent-free assay. P00811. AmpC nitrocefin hydrolysis, absorbance 480 nm, 0.0001% Triton. Potency, µM (series often up to 57.1 µM), for the others: top-dose activity change, negative = inhibition, most hits filed as inhibitors. 330,000 tested, 0.52% active;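 also: plate controls were no compound for no effect and no enzyme for full effect; nearly all actives have a fitted effect of over 20% in size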
Target sequence (P00811 whole entry, looked up): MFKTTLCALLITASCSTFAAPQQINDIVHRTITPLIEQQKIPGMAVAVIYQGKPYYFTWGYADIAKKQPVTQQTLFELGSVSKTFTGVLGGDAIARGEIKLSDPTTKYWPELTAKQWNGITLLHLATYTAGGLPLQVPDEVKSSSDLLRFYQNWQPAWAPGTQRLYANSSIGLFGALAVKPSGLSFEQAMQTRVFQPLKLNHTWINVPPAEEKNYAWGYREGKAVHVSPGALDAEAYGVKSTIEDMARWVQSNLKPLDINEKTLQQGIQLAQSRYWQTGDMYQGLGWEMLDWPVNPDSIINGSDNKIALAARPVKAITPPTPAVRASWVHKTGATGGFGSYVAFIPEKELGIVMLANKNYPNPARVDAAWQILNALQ
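AmpC (5.3 nM in the dispensed reagent) in 20 mM phosphate pH 7.0 with 0.01% (detergent screen) or 0.0001% Triton X-100 was preincubated with compounds for 15 min at room temperature. Nitrocefin was then added from an 800 uM solution, and hydrolysis was followed at 480 nm.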
RE007 growth inh: less growth of the S. pombe RE007 Vpr strain; S. pombe RE007 Vpr strain, BacTiter-Glo ATP luminescence, 24 h; Potency, µM (titrated, usually from 92.2 µM), for inactives: at the highest dose activity change, negative = less growth, most hits filed as inhibitors; 360,000 tested, 0.21% active; active = well fitted falling curve with a large enough effect; inconclusive = small, poorly fitted or top-dose-only effect; inactive = no such curve, though single readings can be large or run the other way; also: nearly all actives have a fitted effect of over 50% in size
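Fission yeast RE007 carrying one integrated HIV-1 vpr copy, seeded at OD 0.01 in PMG+AL medium with 23 nL pinned compound. Grown 24 h at 30 degrees; viability read by BacTiter-Glo luminescence after 5 min.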
AmpC detergent: AmpC beta-lactamase inhibition with detergent present; P00811; AmpC hydrolysis of nitrocefin, absorbance 480 nm, 0.01% Triton; Potency, µM (titrated, usually from 114 µM), for the others: top-dose activity change, negative = inhibition, usual class: inhibitors; 370,000 tested, 0.041% active; AID 485294;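 also: 0% = no-compound wells and -100% = no-enzyme wells; nearly all actives have a fitted effect of over 25% in size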
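AmpC (5.3 nM in the dispensed reagent) in 20 mM phosphate pH 7.0 with 0.01% (detergent screen) or 0.0001% Triton X-100 was preincubated with compounds for 15 min at room temperature. Nitrocefin was then added from an 800 uM solution, and hydrolysis was followed at 480 nm.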
Numbers without * were called inactive; ? = inconclusive; · = not tested or not shown; ! = not active in a repeat; [ ] = remark or other dose. Unless noted, calls follow the shape of the dose curve; as a rule, active = well fitted curve in the direction sought with a large enough effect; inconclusive = small, poorly fitted or top-dose-only effect, or another doubt; inactive = no such curve, though single readings can be large; an effect the other way counts as inactive or inconclusive. Unless noted, % is scaled to controls: 0 for no effect and ±100 for the full control effect; potency is read from the fitted curve at half-maximal effect.

SMILES | Sm TGR block | FBPA Giardia inh | AmpC inh no detg | RE007 growth inh | AmpC detergent
COc1cccc(C(c2nnnn2C2CCCCC2)N2CCN(C/C=C/c3ccccc3)CC2)c1OC (centres undefined) | · | · | · | -7% | ·
O=C1C(Cl)=C(N2CCCC2)C(=O)N1c1ccc(F)cc1 | 50µM* | 5% | -20% | -7% | ?
Cc1cc2c(c(=O)o1)C(c1ccc([N+](=O)[O-])o1)C(C#N)=C(N)O2 (centres undefined) | 14µM* | ? | -37% | 2% | 1%
CCCS(=O)(=O)c1nc(S(=O)(=O)c2ccc(C)cc2)c(N2CCc3ccccc3C2)s1 | 25µM* | -6% | -20% | -5% | ?
COc1cc(C=C2C(=O)NC(=O)NC2=O)ccc1OCc1ccc([N+](=O)[O-])cc1 | 25µM* | -21% | -52% | 19% | -10%
Cc1cccc(C)c1OCc1nnc(SCC(=O)Nc2cccc(C(=O)N3CCOCC3)c2)n1C | -4% | 0% | 36% | 4% | -1%
CCOC(=O)c1c(/N=C/c2ccc(O)cc2O)sc2c1CCC2 | -22% | -10% | 10µM* | · | -8%
CCOc1ccc(NC(=O)CN(C)C(=O)CSCc2ccc(C)cc2)cc1OCC | -19% | · | 42% | -3% | ?
O=C(Cc1cccs1)N/N=C/c1ccco1 | -22% | -2% | -47% | 4% | ?
Cc1ccn2c(Nc3ccc(F)cc3)c(-c3ccccn3)nc2c1 | 13% | · | · | · | 21%
Cc1ccc(C(=O)O)cc1NC(=S)NC(=O)c1ccc([N+](=O)[O-])c(C)c1 | 20µM* | -20% | -16% | 1% | -2%
O=c1c(NCc2cccs2)nccn1-c1ccc(F)cc1 | ? | · | · | · | 2%
COc1ccccc1C(C)NC(=O)CN(C)CC(=O)Nc1c(C)cccc1C (centres undefined) | -27% | · | 19% | -2% | ?
COCCN(C(=O)c1ccco1)c1nc(-c2ccccc2)cs1 | 63µM* | -4% | -6% | 34% | -19%
NC(=O)c1ccc(NC(=S)NCc2ccco2)cc1 | -27% | 1% | -19% | 10% | -1%
CC(=O)NC(=S)Nc1ccc(NC(=S)NC(=O)/C=C/c2ccco2)cc1 | 18µM* | -9% | -51% | -6% | 0%
N#CC1=C2SCN(c3ccccc3)CN2C(=O)CC1c1cccs1 (centres undefined) | ? | ? | -39% | -13% | -2%
COc1ccc(-n2nnnc2SCC(=O)N2CCOCC2)cc1 | 2% | 1% | 0.89µM* | 6% | ?
O=C1c2ccccc2C(=O)N1CCCC[C@]12Cc3ccccc3C(O1)c1c(c3ccccc3oc1=O)O2 | -21%[22.9 µM] | 18%[12.9 µM] | 2.8µM* | · | ?
COc1ccc(-c2cn(-c3cccc(C)c3)c(=O)[nH]2)cc1OC | 13µM* | -9% | -5% | 2% | 6%
N#Cc1ccc(-c2ccco2)nc1SCC(=O)c1ccc(Cl)cc1 | -16% | 20% | 10µM* | -1% | 0%
CCC(=O)CC | · | 14µM* | · | · | ·
CCOC(=O)N1CCN(C(=O)CCCn2nc(C)c3sc4ccccc4c3c2=O)CC1 | 11% | -11%[12.9 µM] | 167% | 24% | -12%
CCc1nnc(NC(=O)CCC(=O)NCCc2ccc(OC)c(OC)c2)s1 | 4% | 4% | -8% | 4% | ?
Cc1ccc(CSc2nc3ccncc3n2CC(=O)Nc2cc(C)cc(C)c2)cc1 | -11% | 8% | 7.1µM* | -6% | -7%
SMILES | Sm TGR block | FBPA Giardia inh | AmpC inh no detg | RE007 growth inh | AmpC detergent
COc1cc2c(C#CCCCO)c(-c3ccsc3)oc(=O)c2cc1OC | · | · | 102% | -3% | ·
CCOC(=O)c1ccc(N2C(=O)CC(NC3CCN(C(=O)c4cccc(Cl)c4)CC3)C2=O)cc1 (centres undefined) | 50µM* | -8% | 121% | -19% | ?
Cn1c(=O)c2c(SCC(N)=O)nc(CC(C)(C)C)nc2n(C)c1=O | 3% | ? | 6.3µM* | -9% | ?
CC(C)[C@H]1CN=C2N(CCNC(=O)CCC3CCCCC3)[C@H](Cc3ccc(O)cc3)CN21 | 7.9µM* | -9% | 15% | -11% | 4%
O=C(c1ccco1)N1CCC2(CCCN(c3ccccc3)C2)CC1 | · | -7% | · | · | ·
Cc1ccc(NC(=O)NCc2ccc3c(c2)OCO3)cc1C | -7% | -7% | -28% | 8% | 4%
O=C(NCc1ccco1)c1cccc(S(=O)(=O)N2CCOCC2)c1 | ? | 0% | -11% | -2% | -6%
Cc1ccc(NC(=O)CN2C(=O)N/C(=C/c3cc(C)n(-c4ccc(C(=O)O)cc4)c3C)C2=O)cc1 | 45µM* | -12% | -19% | -6% | -3%
CN1CCC(=C2c3ccccc3CC(=O)c3sccc32)CC1 | 50µM*! | -5% | -4% | -5% | -3%
CN1CCN(C(=O)C2=C[C@@H](c3ccccc3)C[C@@H](OCc3ccc(CO)cc3)O2)CC1 | 40µM* | -1% | 55% | 7% | 8%
Cc1ccc2c(CN3CCN(Cc4ccccc4)CC3)cc(=O)oc2c1C | -22% | 2% | 118% | -20% | -6%
CC1CCCCC12NC(=O)N(CC(=O)NC(=O)Nc1ccc3c(c1)OCCO3)C2=O (centres undefined) | 71µM* | 1% | -2% | 4% | -10%
Cc1ccc2c(CN3CCN(C(=O)c4ccco4)CC3)cc(=O)oc2c1C | 45µM* | -5% | 33% | 6% | 2%
CCCOc1ccc(N2C(=O)CC(NCc3ccc(S(N)(=O)=O)cc3)C2=O)cc1 (centres undefined) | 3% | -9% | -2% | -3% | 2%
COc1ccc(OC)c(-c2c3cc(O)c(=O)cc-3oc3cc(O)c(O)cc23)c1 | ? | ? | 28µM* | ? | -4%
CN(CC(=O)Nc1cccc(F)c1)C(=O)c1cc(-c2ccco2)nc2ccccc12 | 7.9µM* | · | 18µM* | 0% | -10%
O=C(O)c1ccccc1-c1c2cc(Br)c(=O)cc-2oc2[c]([Hg])c(O)c(Br)cc12 | · | 22µM* | · | · | ·
O=[N+]([O-])/C(C(Cl)=C(Cl)Cl)=C(/Sc1ccccc1)N1CCCCC1 | 28µM* | -8% | -22% | 17% | 1%
O=C(COC(=O)C1=COCCO1)Nc1ncc(C(F)(F)F)cc1Cl | 100µM* | -1% | -21% | 16% | ?
COc1cc(Cl)c(C)cc1NC(=O)c1cnc(N2CCOCC2)c2ccccc12 | -2% | · | · | · | -7%
CC1Oc2ccccc2N(CC(=O)NCCCN2CCOCC2)C1=O (centres undefined) | 3% | · | -1% | -3% | 5%
Fc1ccccc1N1CCN(c2ncnc3nc[nH]c23)CC1 | 4% | 0% | -13% | 1% | 2%
Brc1ccc(Oc2ccc(Br)cc2Br)c(Br)c1 | 38% | · | -28% | 0% | -9%
CC1CCN(c2ccc3nnc(CCC(=O)Nc4ccc(F)cc4)n3n2)CC1 | 8% | 15% | 161% | -5% | 0%
CC(=O)N1CCC(=NNc2ccc(S(=O)(=O)N3CCOCC3)cc2[N+](=O)[O-])CC1 | ? | 3% | -19% | -6% | -14%
COc1ccc2nc(NC(=O)c3nc(S(=O)(=O)Cc4ccc(C)cc4)ncc3Cl)sc2c1 | 6% | · | · | · | 21%
O=C(c1cccc(Cl)c1)N1CCCC(c2ccc(Cl)cc2)=N1 | 0% | 8% | 16% | 7% | -12%

Screening results deposited in PubChem BioAssay by National Center for Advancing Translational Sciences (NCATS).
